# Compound activity as filed in PubChem BioAssay.
# NADH coupling: inhibitors of PK/LDH coupling enzymes, profiling panel, artefact control, biochemical, MLSMR library; coupled PK/LDH NADH assays, four targets; IC50, µM (top dose mostly 10 µM); 65,000 tested, 0.02% active; AID 774, 2007;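 active = single-dose screening hits from any of four coupled enzyme assays that gave an IC50 when retested across doses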;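 also: the DPM-DC format reads NADH fluorescence rather than 340 nm absorbance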
# Spn MK inh: S. pneumoniae MK inhibitors, primary screen, biochemical, PK/LDH-coupled NADH absorbance. mevalonate kinase [Streptococcus pneumoniae D39]. purified MK, PK/LDH-coupled NADH absorbance 340 nm. 65,000 tested, 0.48% active. AID 555, 2006. inhibition, % at 10 µM;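 active = ranked among the strongest by inhibition in the single 10 µM screen, a fixed top-ranked set picked for dose follow-up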
# Spn PMK inh: S. pneumoniae PMK inhibitors, primary screen, biochemical, mevalonate pathway, pilot trial included. 65,000 tested, 0.49% active. phosphomevalonate kinase (Streptococcus pneumoniae D39). inhibition, % at 10 µM. purified PMK, PK/LDH-coupled NADH absorbance 340 nm;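 active = top-ranked compounds by inhibition in the single 10 µM screen, taking a fixed number of the strongest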
# DPM-DC inhibit: S. pneumoniae DPM-DC inhibitors, primary screen, biochemical, PK/LDH-coupled NADH fluorescence | diphosphomevalonate decarboxylase (Streptococcus pneumoniae D39) | purified DPM-DC | calls only at 10 µM | 65,000 tested, 0.49% active | AID 556, 2006;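 active = the 320 compounds with the highest percent inhibition in the single-dose primary screen, excluding strongly autofluorescent ones, cut at about 32% in these data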;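 also: kinetic rate of NADH fluorescence loss reporting ADP formed by the decarboxylase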
# Abs 340nm: compound light absorbance at 340 nm, profiling panel, artefact control, biochemical, MLSMR library, data from PS, PMK, MK assays | fold change at 10 µM | compound absorbance at 340 nm, fold over control | 65,000 tested, under 10 active;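 active = at 10 µM dose, initial 340 nm absorbance at least 2 fold that of control wells; inactive = change under 2 fold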;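 also: initial absorbance extrapolated from kinetic A340 decline of NADH oxidation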
# Fluor 339 460: intrinsic fluorescence of library compounds, ex339/em460 – biochemical, MLSMR library, data from DPM-DC assay, artefact control, profiling panel. compound autofluorescence, ex339/em460 nm, NADH buffer; stronger effect = higher value; 1 = no-compound wells, NADH background. fluorescence fold increase at 10 µM. 65,000 tested, 5.5% active. AID 709, 2007;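 active = at 10 µM, mean starting fluorescence two-fold or more over control wells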;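 also: signal is the first read of a kinetic run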
# Numbers stand for hits; n = inactive; x = no result given; + = active, no number; [ ] = dose if it differs, or a comment. Compounds with a hit are over-represented: about 6.3% of the library has one in this group of screens.
SMILES,NADH coupling,Spn MK inh,Spn PMK inh,DPM-DC inhibit,Abs 340nm,Fluor 339 460
CN(C1CCCCC1)S(=O)(=O)c1ccccc1,n,n,n,n,n,n
CCOc1ccc(-c2nc(C#N)c(N3CCN(C)CC3)o2)cc1,n,n,n,x,n,2.92
CCOC(=O)c1cc(-c2nnc(SCC(=O)Nc3ccc(F)cc3)o2)c(C)nc1C,n,n,n,n,n,n
CCn1c(SCC(=O)c2[nH]c(C)c(C(C)=O)c2C)nnc1-c1cccs1,n,n,27.0,n,n,n
CCC(=O)c1cc2c(cc1NC(=O)c1ccc(C)cc1)OCCO2,n,n,n,x,n,3.14
O=C(Nc1ccccc1-c1nc2ccccc2o1)c1ccc2c(c1)OCCO2,n,n,n,x,n,3.26
COc1ccccc1-c1c(C)c(C)nc(N)c1C#N,n,n,n,n,n,2.4
CCC(C)(C)n1nnnc1C(c1cc2cc(C)ccc2[nH]c1=O)N1CCCC1 (stereo not given),n,n,n,n,n,n
CCCCn1c(SCC(=O)NCc2ccccc2)nc2ccc(N3CCOCC3)cc2c1=O,n,n,n,n,n,2.23
COc1ccc(-c2cc(C(F)(F)F)nc(SCC(=O)Nc3cc(C)on3)n2)cc1,n,n,n,n,n,2.99
CCOc1ccc(S(=O)(=O)Nc2ccccc2C(=O)NCc2ccco2)cc1,n,n,n,x,n,4.9
CS(=O)(=O)N(CC(=O)NC1CCCC1)c1ccc2c(c1)OCCO2,n,n,n,n,n,n
Cn1c(=O)[nH]c(=O)c2c1nc(SCC(O)CO)n2Cc1ccccc1Cl (stereo not given),n,n,n,n,n,n
CCN(CC)C(=O)CSc1nc2cc3c(cc2c(=O)n1Cc1ccc2c(c1)OCO2)OCO3,n,n,n,n,n,n
Cc1noc(C)c1S(=O)(=O)N(CCc1ccccc1)Cc1ccccc1,n,n,n,n,n,n
CCOC(=O)COc1ccc2c(c1)C(=O)CC(C)(C)O2,n,n,n,x,n,4.75
Nc1n[nH]c(-c2ccccc2)c1-c1ccccc1,n,n,n,n,n,n
Brc1ccccc1-c1nnc(-c2cccnc2)o1,n,n,n,n,n,n
CCOC(=O)c1[nH]nc(C(=O)c2ccc(Br)cc2)c1O,n,n,29.0,n,n,n
Cn1c(=O)c2c(nc(SCCN3CCCCC3)n2Cc2ccccc2)n(C)c1=O,n,n,n,n,n,n
CCOC(=O)c1cc(C#N)c(NCc2ccccc2)nc1C,n,n,n,n,n,n
O=C(Nc1ccc(OC(F)(F)F)cc1)c1cnc2n(c1=O)CCS2,n,n,n,n,n,n
COc1ccccc1NC(=O)C1=C(C)Nc2nnnn2C1c1cc(Br)ccc1OC (stereo not given),n,n,n,n,n,n
CN1CCN(CCCNC(=O)c2cc3c(-c4ccc(Cl)cc4)nn(C)c3s2)CC1,n,n,n,x,n,2.15
CCOc1ccc(NC(=O)c2oc3ccccc3c2NC(=O)C2CC2)cc1,n,n,n,n,n,2.6
SMILES,NADH coupling,Spn MK inh,Spn PMK inh,DPM-DC inhibit,Abs 340nm,Fluor 339 460
Cc1ccc(C2C(C#N)=C(N)Oc3c2sc2ccccc32)o1 (stereo not given),n,n,n,n,n,n
CCCCn1c(=NC(=O)c2cccnc2)c(C(=O)OCC)cc2c(=O)n3ccccc3nc21,n,n,n,x,n,2.3
Cc1ccc(C)c(-c2nc3cc(N)ccc3o2)c1,n,n,n,+[fluoresces],n,2.34
COc1ccc(-c2nnc(SCC(=O)N3CCOCC3)o2)cc1,n,n,n,n,n,n
CCCCN(CCCC)CCn1cnc2c([nH]c3ccc(OC)cc32)c1=O,n,n,n,x,n,2.3
COc1cc(C(=O)NCc2nnc(SCC(=O)N3CCc4ccccc43)o2)cc(OC)c1OC,n,n,n,n,n,n
COc1cc2c(cc1OC)-c1cc(N3CCCc4ccccc43)nc(=O)n1CC2,n,n,n,n,n,n
CC1(C)Cc2c(C#N)c(NC3CCCCC3)nc(-c3ccco3)c2CO1,n,n,n,x,n,2.16
COC(=O)CSc1nc2nc(C)cc(C)n2n1,n,n,n,n,n,n
CC(OC(=O)c1cc(=O)[nH]c2ccccc12)c1ccccc1 (stereo not given),n,n,n,n,n,n
CC(C)CNS(=O)(=O)c1ccccc1C(=O)N1CCCCC1,n,n,n,n,n,n
COc1ccc(-c2ccc(-c3noc(C)n3)c(OC)n2)cc1,n,n,n,x,n,3.84
CN(C)S(=O)(=O)Nc1ccc(NS(=O)(=O)N(C)C)c(S(=O)(=O)c2ccccc2)c1,n,n,n,n,n,n
Nc1cc(S(=O)(=O)C(F)(F)F)ccc1C(=O)O,n,n,n,n,n,n
O=C(Nc1ccccc1C(=O)NCCN1CCOCC1)c1ccco1,n,n,n,n,n,n
Cc1nnc(SCC(=O)N2CC(=O)Nc3ccccc32)n1-c1ccccc1,n,n,35.0,n,n,n
C=CCOC(=O)c1sc(N2C(=O)c3oc4ccccc4c(=O)c3C2c2ccco2)nc1C (stereo not given),n,n,n,n,n,n
CCC(=O)Nc1cc2c(cc1C(C)=O)OCCO2,n,n,n,n,n,n
Cc1cccc(S(=O)(=O)c2c(N)n(Cc3ccco3)c3nc4ccccc4nc23)c1,n,n,n,x,n,3.9
OCCN(CCO)c1ncnc2c1sc1nc(N3CCOCC3)c3c(c12)CCCC3,n,n,n,n,n,n
COc1ccc2c(c1)-c1ccccc1S(=O)(=O)N2C(C)=O,n,n,n,+,n,3.6
COc1ccc(C2C3=C(CC(C)(C)CC3=O)Nc3n[nH]c(C)c32)cc1 (stereo not given),n,n,n,x,n,2.29
CCOc1ccccc1NC(=O)CC1NCCNC1=O (stereo not given),n,n,n,n,n,n
COC(=O)Nc1c(-c2ccccc2)nc2ccc(C)cn12,n,n,n,x,n,3.8
O=c1oc2c(CN3CCOCC3)c(O)ccc2c2c1CCCC2,n,n,n,x,n,3.8
CC(=O)c1cccc(S(=O)(=O)N2CCN(c3nc4cc(C)cc(C)c4cc3C#N)CC2)c1,n,n,n,n,n,2.2
Cc1cc2n(n1)C(c1ccc3c(c1)OCO3)Nc1c(C)cccc1-2 (stereo not given),n,n,n,n,n,2.2
CC(C)(C)C(=O)/C(C#N)=c1\s/c(=C\c2ccncc2)c(=O)n1CCCN1CCOCC1,n,n,n,n,n,n
O=C(c1c(Cl)nc2sccn12)N1CCN(c2cccc(Cl)c2)CC1,n,n,n,n,n,n
O=C(CN1CCC(n2nnc3cc(F)ccc32)CC1)NCc1ccco1,n,n,n,n,n,n
